According to PubChem BioAssay (NCI):
This is part of a sample that, as a whole, favours compounds with a hit. Of some 83,000 tested, about 20% had one in any assay.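 Cell lines were cultured in 96-well plates, exposed to a single compound concentration, and assessed for percent growth 48 hours later.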 Unmarked numbers belong to inactive results. Activity calls are given as the source filed them. The calls were made as follows: active = growth percent below 10; inactive = the rest.

Tests used:
Test in all cases: NCI-60 one-dose screen, 48 h (100 = growth as untreated, 0 = no growth, -100 = all killed)
Conditions in all cases: 10 µM unless noted
SK-MEL-2 melanoma = system: SK-MEL-2 melanoma
EKVX NSCLC = system: EKVX NSCLC
SN12C renal = system: SN12C renal
TK-10 renal = system: TK-10 renal
ACHN renal = system: ACHN renal
CAKI-1 renal = system: CAKI-1 renal
A498 renal = system: A498 renal
CCRF-CEM leukemia = system: CCRF-CEM leukemia
MOLT-4 leukemia = system: MOLT-4 leukemia
SR leukemia = system: SR leukemia
RPMI-8226 leukemia = system: RPMI-8226 leukemia
OVCAR-8 ovarian = system: OVCAR-8 ovarian
OVCAR-5 ovarian = system: OVCAR-5 ovarian
OVCAR-4 ovarian = system: OVCAR-4 ovarian
SK-OV-3 ovarian = system: SK-OV-3 ovarian
IGROV1 ovarian = system: IGROV1 ovarian
OVCAR-3 ovarian = system: OVCAR-3 ovarian
HS 578T breast = system: HS 578T breast
NCI/ADR-RES ovarian = system: NCI/ADR-RES ovarian
UO-31 renal = system: UO-31 renal

Cc1cnc2nc(-c3ccc(N(C)C)cc3)cn2c1 gave a growth (SK-MEL-2 melanoma) of 101%, a growth (EKVX NSCLC) of 91.7% and a growth (SN12C renal) of 103%. It also gave a growth (TK-10 renal) of 97.6%, a growth (ACHN renal) of 112% and a growth (CAKI-1 renal) of 108%. The growth (A498 renal) was 107%, the growth (CCRF-CEM leukemia) was 83.3% and the growth (MOLT-4 leukemia) was 91.9%. It also gave a growth (SR leukemia) of 100%, a growth (RPMI-8226 leukemia) of 117% and a growth (OVCAR-8 ovarian) of 103%. For the same compound, the growth (OVCAR-5 ovarian) was 78.4%, the growth (OVCAR-4 ovarian) was 118% and the growth (SK-OV-3 ovarian) was 119%. For the same compound, the growth (IGROV1 ovarian) was -14.9% (active), the growth (OVCAR-3 ovarian) was 107% and the growth (HS 578T breast) was 109%. The growth (NCI/ADR-RES ovarian) was 85.9%.
For CC(C)N(Cc1ccccc1)c1c(S)ssc1=S, the growth (SK-MEL-2 melanoma) was 7.27% (active), the growth (EKVX NSCLC) was 5.44% (active) and the growth (SN12C renal) was 11%. For the same compound, the growth (TK-10 renal) was 37.1%, the growth (ACHN renal) was 5.95% (active) and the growth (CAKI-1 renal) was -2.48% (active). For the same compound, the growth (A498 renal) was -7.36% (active), the growth (CCRF-CEM leukemia) was -81.6% (active) and the growth (MOLT-4 leukemia) was 0.0865% (active). The growth (SR leukemia) was 2.98% (active), the growth (RPMI-8226 leukemia) was -65.4% (active) and the growth (OVCAR-8 ovarian) was 14.7%. For the same compound, the growth (OVCAR-5 ovarian) was 14.1%, the growth (OVCAR-4 ovarian) was -2.68% (active) and the growth (SK-OV-3 ovarian) was 11.7%. The growth (IGROV1 ovarian) was -39.4% (active), the growth (OVCAR-3 ovarian) was 28.1% and the growth (HS 578T breast) was 6.03% (active). It also gave a growth (NCI/ADR-RES ovarian) of 15.9%.
With Cc1cc2c(cc1C)[n+](Cc1ccc3ccccc3n1)cn2Cc1ccc2ccccc2n1 the growth (SK-MEL-2 melanoma) was -32% (active), the growth (EKVX NSCLC) was 39.6% and the growth (SN12C renal) was 15.2%. It also gave a growth (UO-31 renal) of 53.2%, a growth (ACHN renal) of 56.5% and a growth (A498 renal) of 17.1%. The growth (CCRF-CEM leukemia) was 15.1%, the growth (MOLT-4 leukemia) was 7.97% (active) and the growth (SR leukemia) was -20.2% (active). The growth (RPMI-8226 leukemia) was -30.7% (active), the growth (OVCAR-8 ovarian) was 6.48% (active) and the growth (OVCAR-5 ovarian) was 23.6%. For the same compound, the growth (OVCAR-4 ovarian) was 8.38% (active), the growth (SK-OV-3 ovarian) was 0.95% (active) and the growth (IGROV1 ovarian) was -4.22% (active). The growth (OVCAR-3 ovarian) was 3.63% (active), the growth (HS 578T breast) was 27.3% and the growth (NCI/ADR-RES ovarian) was 96.4%.
COP(=O)(OC)C(c1ccc(O)cc1)(c1ccc(O)cc1)c1ccc(O)cc1 gave a growth (SK-MEL-2 melanoma) of 101%, a growth (EKVX NSCLC) of 113% and a growth (SN12C renal) of 105%. It also gave a growth (TK-10 renal) of 124%, a growth (ACHN renal) of 103% and a growth (CAKI-1 renal) of 94.9%. The growth (A498 renal) was 98.7%, the growth (CCRF-CEM leukemia) was 5.74% (active) and the growth (MOLT-4 leukemia) was 94.3%. For the same compound, the growth (SR leukemia) was 93.4%, the growth (RPMI-8226 leukemia) was 99.3% and the growth (OVCAR-8 ovarian) was 97.2%. For the same compound, the growth (OVCAR-5 ovarian) was 124%, the growth (OVCAR-4 ovarian) was 99.3% and the growth (SK-OV-3 ovarian) was 122%. For the same compound, the growth (IGROV1 ovarian) was 11.3%, the growth (OVCAR-3 ovarian) was 81.3% and the growth (HS 578T breast) was 98.8%. It also gave a growth (NCI/ADR-RES ovarian) of 92.3%.
O=C1NCCc2c1noc2-c1ccccc1 was tested, and the growth (SK-MEL-2 melanoma) was 101%, the growth (EKVX NSCLC) was 97.8% and the growth (SN12C renal) was 109%. It also gave a growth (UO-31 renal) of 88.2%, a growth (ACHN renal) of 106% and a growth (A498 renal) of 105%. It also gave a growth (CCRF-CEM leukemia) of 109%, a growth (MOLT-4 leukemia) of 97.5% and a growth (SR leukemia) of 103%. It also gave a growth (OVCAR-8 ovarian) of 109%, a growth (OVCAR-5 ovarian) of 103% and a growth (OVCAR-4 ovarian) of 114%. It also gave a growth (SK-OV-3 ovarian) of 91.3%, a growth (IGROV1 ovarian) of 99.5% and a growth (OVCAR-3 ovarian) of 113%. For the same compound, the growth (HS 578T breast) was 111% and the growth (NCI/ADR-RES ovarian) was 98.6%.
Compound OCc1n(Cc2ccc3ccccc3c2)cc[n+]1Cc1ccc2ccccc2c1 has a growth (SK-MEL-2 melanoma) of 67.7%, a growth (EKVX NSCLC) of 83.3% and a growth (SN12C renal) of 41.7%. For the same compound, the growth (UO-31 renal) was 83.5%, the growth (ACHN renal) was 109% and the growth (A498 renal) was 72.7%. It also gave a growth (CCRF-CEM leukemia) of 34.2%, a growth (MOLT-4 leukemia) of 47.5% and a growth (SR leukemia) of 15.9%. The growth (RPMI-8226 leukemia) was 13.5%, the growth (OVCAR-8 ovarian) was 60.7% and the growth (OVCAR-5 ovarian) was 62.3%. The growth (OVCAR-4 ovarian) was 23.9%, the growth (SK-OV-3 ovarian) was 75.9% and the growth (IGROV1 ovarian) was 21.9%. The growth (OVCAR-3 ovarian) was 39.9%, the growth (HS 578T breast) was 66.1% and the growth (NCI/ADR-RES ovarian) was 103%.
With COc1cc(/C=C/C(=O)C(C(=O)/C=C/c2ccc(OC(=O)CCNC34CC5CC(CC(C5)C3)C4)c(OC)c2)C(=O)CCNC23CC4CC(CC(C4)C2)C3)ccc1OC(=O)CCNC12CC3CC(CC(C3)C1)C2 (configuration not stated) the growth (SK-MEL-2 melanoma) was 7.68% (active), the growth (EKVX NSCLC) was 19.6% and the growth (SN12C renal) was 5.02% (active). For the same compound, the growth (TK-10 renal) was 44.2%, the growth (ACHN renal) was 6.38% (active) and the growth (CAKI-1 renal) was 18.6%. For the same compound, the growth (A498 renal) was 59.3%, the growth (CCRF-CEM leukemia) was -36.4% (active) and the growth (MOLT-4 leukemia) was -20.4% (active). For the same compound, the growth (SR leukemia) was -48.6% (active), the growth (RPMI-8226 leukemia) was -51.6% (active) and the growth (OVCAR-8 ovarian) was 8.87% (active). The growth (OVCAR-5 ovarian) was 37.8%, the growth (OVCAR-4 ovarian) was 25.8% and the growth (SK-OV-3 ovarian) was 42.8%. The growth (IGROV1 ovarian) was -33.2% (active), the growth (OVCAR-3 ovarian) was 14.9% and the growth (HS 578T breast) was 6.55% (active). For the same compound, the growth (NCI/ADR-RES ovarian) was 41.7%.
With CCNCCCn1c2c(c3ccc(F)cc3c1=O)C(=O)c1cc(OC)cnc1-2 the growth (SK-MEL-2 melanoma) was -3.1% (active), the growth (EKVX NSCLC) was -14.4% (active) and the growth (SN12C renal) was 1.58% (active). For the same compound, the growth (UO-31 renal) was -90.7% (active), the growth (ACHN renal) was -47.5% (active) and the growth (A498 renal) was -91.2% (active). For the same compound, the growth (CCRF-CEM leukemia) was 1.07% (active), the growth (MOLT-4 leukemia) was -15.6% (active) and the growth (SR leukemia) was -4.37% (active). For the same compound, the growth (RPMI-8226 leukemia) was -25.7% (active), the growth (OVCAR-8 ovarian) was -15.1% (active) and the growth (OVCAR-5 ovarian) was 3.24% (active). For the same compound, the growth (OVCAR-4 ovarian) was -4.39% (active), the growth (SK-OV-3 ovarian) was -30.4% (active) and the growth (IGROV1 ovarian) was 2.58% (active). For the same compound, the growth (OVCAR-3 ovarian) was -16.9% (active), the growth (HS 578T breast) was 14.9% and the growth (NCI/ADR-RES ovarian) was -29.4% (active).
